Active and inactive are the calls of the source.
How the values were obtained:
[1] = system: Plasmodium falciparum Sir2 (PF13_0152, Sir2A); assay: Plasmodium falciparum Sir2A binding compounds – biochemical, small-molecule microarray, 635 nm fluorescence, primary screen (AID 1098); conditions: fluorescence 635 nm, higher = more signal;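 note: score merges spot fluorescence intensity with its signal-to-noise ratio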
[2] = probe aDKK1 binding to arrayed compounds – biochemical, biotinylated probe, 635/667 nm fluorescence, primary screen (AID 1099); conditions: small-molecule microarray, higher = more signal;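 note: score merges 667nm spot fluorescence with signal to noise across triplicate slides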
[3] = probe aCHRDL2 binding to arrayed compounds – biochemical, biotinylated probe, 635/667 nm fluorescence, primary screen (AID 1100); conditions: small-molecule microarray, higher = more signal
[4] = change in splice reporter luminescence, either direction, cell-based, HEK293, spliceosome inhibition project, primary screen (AID 1101); conditions: HEK293 splicing luciferase reporter, 24 h, higher = more signal, called active from +8 up or from −8 down;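 note: HEK293 cells carrying a splicing-competent luciferase reporter gene; test concentration not given here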
[5] = target: Fibroblast growth factor 10 (Homo sapiens) (UniProt O15520); assay: compounds binding fibroblast growth factor 10 – biochemical, small-molecule microarray, 635 nm fluorescence, primary screen (AID 1102); conditions: FGF10 binding, fluorescence 635 nm, higher = more signal
Chain of Fibroblast growth factor 10 (Homo sapiens) (O15520 whole entry, looked up): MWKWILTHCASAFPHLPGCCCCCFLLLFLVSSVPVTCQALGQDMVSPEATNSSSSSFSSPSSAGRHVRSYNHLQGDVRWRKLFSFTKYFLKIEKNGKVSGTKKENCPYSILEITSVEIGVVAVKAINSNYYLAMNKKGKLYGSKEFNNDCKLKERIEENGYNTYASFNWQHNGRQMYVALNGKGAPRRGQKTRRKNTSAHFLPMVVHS

[6] = system: glycogen synthase kinase-3 (GSK3A per assay name; protocol says GSK3B); assay: compounds binding glycogen synthase kinase-3 – biochemical, small-molecule microarray, 635 nm fluorescence, GSK3A, primary screen (AID 1103); conditions: fluorescence 635 nm, higher = more signal; note: the record names both GSK3A and GSK3B
[7] = target: Epidermal growth factor receptor (Homo sapiens) (UniProt P00533); assay: compounds binding epidermal growth factor receptor – biochemical, small-molecule microarray, 635 nm fluorescence, primary screen (AID 1104); conditions: EGFR binding, higher = more signal;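 note: score merges 667 nm emission intensity with spot signal to noise over triplicate slides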
Chain of Epidermal growth factor receptor (Homo sapiens) (P00533 whole entry, looked up): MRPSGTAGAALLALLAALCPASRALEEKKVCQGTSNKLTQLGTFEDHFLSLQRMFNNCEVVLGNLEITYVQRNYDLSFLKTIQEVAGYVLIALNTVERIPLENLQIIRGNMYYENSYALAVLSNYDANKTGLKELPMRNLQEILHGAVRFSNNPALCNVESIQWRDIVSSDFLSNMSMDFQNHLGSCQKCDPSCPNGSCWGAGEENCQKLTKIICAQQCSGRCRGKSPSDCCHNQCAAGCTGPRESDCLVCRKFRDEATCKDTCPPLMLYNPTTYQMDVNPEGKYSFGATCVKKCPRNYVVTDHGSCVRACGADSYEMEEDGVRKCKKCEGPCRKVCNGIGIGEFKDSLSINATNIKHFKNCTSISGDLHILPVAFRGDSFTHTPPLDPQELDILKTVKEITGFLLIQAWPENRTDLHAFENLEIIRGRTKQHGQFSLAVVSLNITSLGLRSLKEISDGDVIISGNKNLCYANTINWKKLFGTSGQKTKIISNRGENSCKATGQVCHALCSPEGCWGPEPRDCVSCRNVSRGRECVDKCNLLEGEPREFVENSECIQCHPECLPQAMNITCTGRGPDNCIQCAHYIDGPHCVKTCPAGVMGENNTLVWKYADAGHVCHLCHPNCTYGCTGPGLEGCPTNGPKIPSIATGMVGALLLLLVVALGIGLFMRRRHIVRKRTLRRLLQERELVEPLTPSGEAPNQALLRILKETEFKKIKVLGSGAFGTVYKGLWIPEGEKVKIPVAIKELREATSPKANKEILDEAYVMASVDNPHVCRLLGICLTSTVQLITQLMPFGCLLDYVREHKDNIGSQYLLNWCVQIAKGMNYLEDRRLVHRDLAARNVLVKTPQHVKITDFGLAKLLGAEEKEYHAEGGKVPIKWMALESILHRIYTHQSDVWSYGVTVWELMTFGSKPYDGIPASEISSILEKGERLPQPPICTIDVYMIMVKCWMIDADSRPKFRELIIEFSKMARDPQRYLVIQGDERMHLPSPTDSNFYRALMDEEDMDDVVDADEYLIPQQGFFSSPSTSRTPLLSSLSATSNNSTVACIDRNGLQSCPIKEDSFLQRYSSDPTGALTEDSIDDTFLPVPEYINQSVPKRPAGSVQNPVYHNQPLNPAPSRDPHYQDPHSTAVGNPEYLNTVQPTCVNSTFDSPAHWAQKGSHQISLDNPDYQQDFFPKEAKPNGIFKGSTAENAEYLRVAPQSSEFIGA

[8] = target: Follistatin-related protein 3 (Homo sapiens) (UniProt O95633); assay: compounds binding follistatin-related protein 3 – biochemical, small-molecule microarray, 635 nm fluorescence, primary screen (AID 1105); conditions: FSTL3 binding, higher = more signal;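 note: score merges emission near 667 nm and signal to noise per printed spot across three slides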
Chain of Follistatin-related protein 3 (Homo sapiens) (O95633 whole entry, looked up): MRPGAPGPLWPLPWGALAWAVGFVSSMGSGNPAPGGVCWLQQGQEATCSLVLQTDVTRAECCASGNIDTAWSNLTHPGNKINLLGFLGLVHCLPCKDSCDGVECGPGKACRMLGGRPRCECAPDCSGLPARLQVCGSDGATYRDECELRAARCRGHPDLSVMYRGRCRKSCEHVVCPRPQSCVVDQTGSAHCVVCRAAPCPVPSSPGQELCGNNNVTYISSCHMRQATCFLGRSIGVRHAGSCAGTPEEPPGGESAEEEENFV

[9] = target: Dickkopf-related protein 1 (Homo sapiens) (UniProt O94907); assay: small molecules binding DKK1 protein – biochemical, small-molecule microarray, 635 nm fluorescence scan, primary screen (AID 1106); conditions: higher = more signal;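 note: score merges emission near 667 nm with signal to noise over three replicate slides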
Chain of Dickkopf-related protein 1 (Homo sapiens) (O94907 whole entry, looked up): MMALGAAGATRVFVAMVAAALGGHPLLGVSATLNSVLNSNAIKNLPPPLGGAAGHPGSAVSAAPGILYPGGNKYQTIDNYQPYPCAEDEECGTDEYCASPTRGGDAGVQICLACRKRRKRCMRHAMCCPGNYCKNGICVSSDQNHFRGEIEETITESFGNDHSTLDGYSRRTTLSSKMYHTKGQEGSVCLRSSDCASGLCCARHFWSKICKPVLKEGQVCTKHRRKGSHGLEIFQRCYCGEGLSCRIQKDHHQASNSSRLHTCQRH

[10] = system: Inhibin beta A chain (activin A); assay: small molecules binding activin A – biochemical, small-molecule microarray, 635 nm fluorescence scan, primary screen (AID 1107); conditions: INHBA, higher = more signal;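 note: mouse activin A protein probed at 4.33 µg/mL on printed slides; score merges bound-protein fluorescence near 667 nm with spot signal-to-noise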
[11] = system: Human papillomavirus type 1a protein E7 (residues 44-93); assay: small molecules binding HPV E7 44-93 – biochemical, small-molecule microarray, residues 44-93, 635 nm fluorescence, primary screen (AID 1108); conditions: fluorescence 635 nm, higher = more signal;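 note: E7 fragment applied at 1 µg/mL in TBST for 1 h at 4 C; score combines spot fluorescence with its signal to noise ratio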
[12] = hepatitis C replication reporter changes, two-sided – Huh7 cells, luciferase reporter, HCV replication inhibitor project, primary screen (AID 1109); conditions: Huh7 HCV replicon luciferase reporter, 48 h; higher = more signal;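 note: huh7 hepatoma cells harbouring a luciferase neomycin HCV replicon reporter; luciferase luminescence as measure of HCV replicon replication; test concentration not given here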
[13] = target: Left-right determination factor 2 (Homo sapiens) (UniProt O00292); assay: small molecules binding LEFTY2 protein – biochemical, small-molecule microarray, 635 nm fluorescence scan, primary screen (AID 1110); conditions: higher = more signal
Chain of Left-right determination factor 2 (Homo sapiens) (O00292 whole entry, looked up): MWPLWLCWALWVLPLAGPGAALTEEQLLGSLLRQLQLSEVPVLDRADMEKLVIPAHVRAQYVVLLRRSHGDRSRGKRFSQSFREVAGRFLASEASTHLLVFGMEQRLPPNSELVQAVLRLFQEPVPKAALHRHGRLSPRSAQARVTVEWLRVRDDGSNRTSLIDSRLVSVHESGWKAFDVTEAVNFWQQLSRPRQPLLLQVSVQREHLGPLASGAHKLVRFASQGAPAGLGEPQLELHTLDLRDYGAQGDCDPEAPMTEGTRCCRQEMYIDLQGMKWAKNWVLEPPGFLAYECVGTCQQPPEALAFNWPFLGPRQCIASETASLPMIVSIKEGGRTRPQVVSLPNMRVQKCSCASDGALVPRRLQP

[14] = target: Calmodulin-1 (Homo sapiens) (UniProt P0DP23); assay: small molecules binding calmodulin-1 with EGTA – biochemical, small-molecule microarray, Cy5-labelled CALM1, profiling panel (AID 1111); conditions: Cy5-CALM1 binding fluorescence, higher = more signal;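 note: labelled calmodulin applied in Tris saline Tween buffer holding calcium plus EGTA and DTT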
[15] = target: Calmodulin-1 (Homo sapiens) (UniProt P0DP23); assay: small molecules binding Ca-loaded calmodulin-1 – biochemical, small-molecule microarray, Cy5-labelled CALM1, plus calcium, artefact control for SMM control-protein annotation, profiling panel (AID 1112); conditions: Cy5-CALM1 binding fluorescence, higher = more signal;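 note: score merges spot fluorescence with signal to noise from triplicate slides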
[16] = probe aWnt5a binding to arrayed compounds – biochemical, biotinylated probe, 635/667 nm fluorescence, primary screen (AID 1113); conditions: small-molecule microarray, higher = more signal;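 note: score merges 667 nm fluorescence intensity with signal-to-noise per printed feature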
[17] = probe aShh binding to arrayed compounds – biochemical, biotinylated probe, 635/667 nm fluorescence, primary screen (AID 1114); conditions: small-molecule microarray, higher = more signal;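 note: probe is biotin-labelled aShh protein from a stem cell growth factor screen; measures binding of labelled protein to compounds printed on the slide; score merges feature fluorescence at 667 nm with signal-to-noise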
[18] = probe aNog binding to arrayed compounds – biochemical, biotinylated probe, 635/667 nm fluorescence, primary screen (AID 1115); conditions: small-molecule microarray, higher = more signal;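 note: probe is biotinylated aNog protein used at 0.15 µg/mL for 1 h at 4 C; z-score combines 667 nm fluorescence of each spot with its signal to noise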
[19] = target: Torsin-1A-interacting protein 1 (Homo sapiens) (UniProt Q5JTV8); assay: compound microarray binding of lysate hLAP1 – cell lysate, small-molecule microarray, COS7 lysate, 635/667 nm fluorescence, primary screen (AID 1116); conditions: 635 nm fluorescence, higher = more signal
Chain of Torsin-1A-interacting protein 1 (Homo sapiens) (Q5JTV8 whole entry, looked up): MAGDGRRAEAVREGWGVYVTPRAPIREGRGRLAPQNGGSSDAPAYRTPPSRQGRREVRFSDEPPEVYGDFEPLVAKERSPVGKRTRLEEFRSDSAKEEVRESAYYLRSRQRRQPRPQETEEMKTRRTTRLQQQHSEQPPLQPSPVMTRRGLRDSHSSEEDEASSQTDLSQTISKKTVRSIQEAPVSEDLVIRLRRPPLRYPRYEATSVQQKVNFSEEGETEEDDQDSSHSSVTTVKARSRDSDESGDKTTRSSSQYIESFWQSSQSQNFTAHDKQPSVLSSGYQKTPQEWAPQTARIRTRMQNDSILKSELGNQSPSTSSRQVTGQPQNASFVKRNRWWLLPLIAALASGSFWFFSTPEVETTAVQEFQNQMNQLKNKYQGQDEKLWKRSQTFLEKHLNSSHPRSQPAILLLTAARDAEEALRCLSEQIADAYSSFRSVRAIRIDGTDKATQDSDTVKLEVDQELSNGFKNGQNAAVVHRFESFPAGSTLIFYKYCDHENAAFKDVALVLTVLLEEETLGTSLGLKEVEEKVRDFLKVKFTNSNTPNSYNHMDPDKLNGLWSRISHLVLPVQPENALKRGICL

[20] = target: Alpha-bungarotoxin (Bungarus multicinctus) (UniProt P60615); assay: compounds binding labelled alpha-BTX control protein – biochemical, small-molecule microarray, Alexa647 label, 635/667 nm fluorescence, artefact control for SMM control protein annotation, profiling panel (AID 1117); conditions: alpha-BTX-A647 binding fluorescence, higher = more signal
Chain of Alpha-bungarotoxin (Bungarus multicinctus) (P60615 whole entry, looked up): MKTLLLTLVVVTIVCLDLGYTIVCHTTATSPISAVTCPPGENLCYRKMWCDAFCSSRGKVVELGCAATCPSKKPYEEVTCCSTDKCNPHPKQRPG

| SMILES | composite z-score [1] | composite z-score [2] | composite z-score [3] | z-score [4] | composite z-score [5] | composite z-score [6] | composite z-score [7] | composite z-score [8] | composite z-score [9] | composite z-score [10] | composite z-score [11] | z-score [12] | composite z-score [13] | composite z-score [14] | composite z-score [15] | composite z-score [16] | composite z-score [17] | composite z-score [18] | composite z-score [19] | composite z-score [20] |
| --- | --- | --- | --- | --- | --- | --- | --- | --- | --- | --- | --- | --- | --- | --- | --- | --- | --- | --- | --- | --- |
| CC(C)(C)OC(=O)CC[C@@]1(C(=O)NCc2ccccc2)N=C(c2ccc(OCCCO)cc2)O[C@@H]1c1ccccc1CN=[N+]=[N-] | 1.08 | 1.06 | 0.997 | 0.014 (inactive) | 1.16 | 1.3 | 0.0887 | 0.622 | 0.11 | 0.664 | -0.179 | -2.28 | 0.0022 | 1.61 | 0.605 | 0.164 | -0.0446 | 0.799 | 0.487 | 1.55 |
| CC(C)(C)OC(=O)CC[C@@]12N=C(c3ccc(OCCCO)cc3)O[C@@H]1c1ccccc1CN(Cc1ccccc1)C2=O | 1.39 | 0.578 | 0.505 | -0.0992 (inactive) | 1.14 | 1.19 | 0.12 | 0.459 | 0.388 | 0.682 | 0.33 | -2.92 | -0.152 | 0.927 | 0.368 | -0.0981 | 1.23 | 0.36 | 0.886 | 0.941 |
| [N-]=[N+]=Nc1ccccc1[C@H]1OC(c2ccc(OCCCO)cc2)=N[C@@]1(Cc1ccccc1)C(N)=O | 0.929 | 1.46 | 1.23 | -1.86 (inactive) | 1.09 | 1.28 | 0.13 | 1.09 | 0.0868 | 1.43 | 1.33 | -0.742 | 0.172 | 2.26 | 1.12 | 0.0998 | 1.03 | 0.489 | 1.12 | 3.09 |
| C=CCN1C(=O)[C@]2(O[C@H](CCn3cc([C@H](O)c4ccccc4)nn3)[C@@H]([Si](C)(C)c3ccc(OC)cc3)[C@@H]2C)c2cc(N3CCOC3=O)ccc21 | 0.147 | -0.228 | 0.0778 | -2.35 (inactive) | -0.57 | 0.387 | -0.754 | -0.577 | -0.272 | 0.147 | 0.724 | -3.64 | -0.69 | -0.169 | -0.367 | -0.16 | -0.043 | -0.176 | 0.525 | 0.479 |
| Cc1ccc(S[C@]2(C(=O)NC3CC3)CC(=O)N(Cc3ccccc3C(F)(F)F)[C@@H]2c2ccc(CO)cc2I)cc1 | 1.64 | 0.913 | 1.1 | -2.01 (inactive) | -0.28 | -0.0828 | -0.385 | -0.292 | -0.425 | 1.72 | 0.33 | -1.55 | -0.659 | 0.514 | 1.14 | -0.124 | 0.188 | 0.568 | 0.955 | 0.0637 |
| CCCCCN1CC=CC23O[C@@H]4/C=C\CCC(C)OC(=O)C4[C@H]2C(=O)N(CCCO)[C@@H]3C1=O (stereo not given in full) | 0.936 | -0.212 | 0.183 | -0.246 (inactive) | -0.753 | -0.723 | -1.36 | -1.24 | -0.543 | 0.797 | -0.93 | -0.333 | -1.15 | -1.35 | 0.0216 | -0.194 | -0.2 | -0.0511 | 1.99 | 2.69 |
| COCCCNC(=O)[C@@]1(CCS(=O)(=O)c2ccccc2)N=C(c2ccc(OCCCO)cc2)O[C@H]1c1ccccc1CN=[N+]=[N-] | 1.14 | 1.17 | 1.12 | -0.594 (inactive) | 1.14 | 1.31 | 0.184 | 0.847 | 0.245 | 1.22 | 1.13 | -2.04 | 0.266 | 2.02 | 0.986 | 0.183 | 0.81 | 0.64 | 0.732 | 2.42 |
| O=C(NCc1ccccc1)[C@@H]1c2ccccc2C(=O)N(Cc2ccccc2Cl)[C@H]1c1ccc(CO)cc1 | 0.447 | 1 | 1.01 | -1.05 (inactive) | 0.814 | 1.32 | 0.183 | 1.42 | 0.909 | 0.791 | 1.05 | -0.267 | 0.671 | -0.23 | 0.0368 | 0.0297 | 0.123 | 0.522 | 1.21 | 1.67 |
| CC(C)(C)OC(=O)CC[C@]1(C(=O)NCc2ccccc2)N=C(c2ccc(OCCCO)cc2)O[C@H]1c1ccccc1N=[N+]=[N-] | 1.02 | 1.36 | 1.35 | -2.19 (inactive) | 1.21 | 1.29 | -0.0113 | 1 | 0.496 | 0.947 | -0.385 | -0.5 | 0.478 | 2.14 | 0.756 | 0.17 | 0.57 | 1.11 | 1.63 | 2.77 |
| Cc1ccc(S[C@]2(C(=O)NCC(C)C)CC(=O)N(C(C)C)[C@@H]2c2ccc(CO)cc2)cc1 | 0.0739 | 0.457 | 0.696 | -0.982 (inactive) | -0.475 | -0.771 | -0.33 | -0.196 | -0.574 | 0.727 | -0.962 | -0.725 | -0.594 | -0.886 | 0.134 | -0.124 | -0.137 | -0.163 | 0.623 | -1.11 |
| O=C(O)[C@H]1C[C@H]2C(=O)N[C@@H](Cc3ccccc3)C(=O)N2[C@H]1c1ccc(O)cc1 | 1.56 | 0.844 | 0.913 | -0.282 (inactive) | -0.349 | 0.661 | -0.502 | -0.192 | -0.0944 | 0.945 | -0.067 | -0.262 | -0.307 | -0.195 | 0.504 | -0.0678 | -0.0783 | 0.586 | 0.777 | 0.824 |

Source: PubChem BioAssay
